Compound activity from PubChem.
Keap1-Nrf2 PPI = Keap1-Nrf2 protein-protein interaction inhibitors, primary screen, biochemical, fluorescence polarization, single point | Kelch-like ECH-associated protein 1 (Homo sapiens), Q14145 | actives 0.15% (n = 340,000) | AID 504523, 2011 | Keap1 Kelch-Nrf2 peptide fluorescence polarization, 1536-well | inhibition, % at 9.4 µM; in the data active means inhibition above about 12%;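 further: human Keap1 Kelch domain with fluorescein labeled Nrf2 9mer peptide probe; higher means more block of Keap1 binding to Nrf2 peptide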
GLD-1 RNA inh = GLD-1/TGE RNA complex disruptors, primary screen, biochemical, fluorescence polarization | inhibition, % at 5.96 µM | AID 2280, 2010 | actives 0.44% (n = 320,000) | purified GLD-1 + fluorescein TGE RNA | Female germline-specific tumor suppressor gld-1 (Caenorhabditis elegans), Q17339;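 active means percent inhibition above a per-plate cutoff, the plate mean of test compounds plus 3 SD, cut at about 30% in these data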
Bcl-xL primary = inhibitors of human Bcl-xL, primary screen, biochemical, fluorescence polarization, HTS; inhibition, % at 10.9 µM; Bcl-2-like protein 1 (Homo sapiens), Q07817; actives 0.7% (n = 320,000); GST-Bcl-xL / FITC-Bim BH3 peptide fluorescence polarization;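 active means inhibition above the mean of all tested compounds plus 3 SD, cutoff set per campaign, cut at about 30% in these data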;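 further: inhibitors lower millipolarization by displacing the labeled peptide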
LANA DNA inh = inhibitors of KSHV C-LANA binding to DNA, primary screen, biochemical, fluorescence polarization, FAM-LBS DNA, MBP-C-LANA, single point | Kaposi's sarcoma herpesvirus LANA C-terminal domain (residues 932-1162) DNA binding | inhibition, % at 9 µM | actives 0.078% (n = 340,000) | AID 504423, 2011;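 active means highest replicate inhibition at or above 60% at 9 µM, even if other replicates fall short; inactive means all replicates below 60% inhibition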
MEX-5 binding = MEX-5 zinc finger RNA-binding disruptors – biochemical, C. elegans, fluorescence polarization, MLPCN library, primary screen. MEX-5/FITC-TCR2 RNA binding; hits give low values. actives 0.38% (n = 300,000). Zinc finger protein mex-5 (Caenorhabditis elegans), Q9XUB2. activity score (negative = inhibition of binding), % at 10 µM;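 active means inhibition past about -25% in most replicates, and total fluorescence under double the plate's negative control median, limit read from the data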
E coli Lon inh = inhibitors of E. coli Lon protease, primary screen, biochemical, fluorescence polarization; AID 602123, 2011; inhibition, % at 7.94 µM; purified E. coli Lon protease; P0A9M0; actives 0.42% (n = 360,000); in the data active means inhibition above about 13%, passing the limit was not always enough
Of the large screens only hits and unclear results are named; the others gave an inactive call. A selection: hits, their analogues and other compounds. The true share with any hit is near 1.2%.

O=C(NNC(=O)c1ccccc1[N+](=O)[O-])c1ccccn1	MEX-5 binding -29
C/C(=N\NC(=O)c1cc(O)cc(O)c1)c1ccc(NC(=O)Cc2ccccc2)cc1	Bcl-xL primary 32
C=CCNC(=S)Nc1cc(Cl)ccc1OC	MEX-5 binding -40
COc1ccc(-c2cc(-c3ccco3)[nH]c(=O)c2C#N)cc1OC	Bcl-xL primary 46
O=C1N(c2cccc(Cl)c2)C(c2ccccc2)N2CCCN12 (stereo not given)	none
CC(C)CN(C(=O)c1cccc(S(=O)(=O)N2CCN(C)CC2)c1)C1CCS(=O)(=O)C1 (stereo not given)	none (no result: Keap1-Nrf2 PPI, LANA DNA inh)
COc1cccc(N2CC(C(=O)Nc3c(C(N)=O)oc4ccccc34)CC2=O)c1 (stereo not given)	none
CCc1[nH]c(=O)[nH]c1C(C)S(=O)(=O)c1ccc(C)cc1 (stereo not given)	none
O=C(CNC(=O)/C=C/c1ccco1)N=Nc1c(O)[nH]c2ccccc12	MEX-5 binding -29
COC(=O)c1cn(CC(=O)N2CCCCCC2)c2ccccc12	none
O=C(NCc1ccccc1)C1=C[C@@H](c2coc3ccccc3c2=O)C[C@@H](OCCCCO)O1	none
COc1ccc(-c2nc(N)ncc2-c2ccccc2OC)c(O)c1	none
Cc1cc(O)c2c(c1)C(=O)c1cc(O)cc(O)c1C2=O	none
O=C(c1nc2ccccn2c1CNCCCn1cccn1)N1CCCC1	none
CC(C)CN(C(=O)Cn1c(C(F)(F)F)nc2ccccc21)c1c(N)n(Cc2ccccc2)c(=O)[nH]c1=O	none (no result: GLD-1 RNA inh, Bcl-xL primary, MEX-5 binding)
CC(=O)CC1(C)OC(N)=C(C#N)C1(C#N)C#N (stereo not given)	GLD-1 RNA inh 57, Bcl-xL primary 45
CC(C)OC(=O)c1cc2c(ccn2C)n1CC(=O)N(Cc1ccccc1)c1ccc(F)cc1	none
O=C(O)c1cc(-c2ccco2)nn1-c1ccc(Cl)cc1	none (no result: GLD-1 RNA inh, Bcl-xL primary)
CC(=O)N1CCn2c3c(c(=O)c4cc(C)ccc42)CCC31 (stereo not given)	Bcl-xL primary 32
COC(=O)COc1ccc(C2Nc3c(Cl)ccc(C(=O)O)c3C3C=CCC32)cc1 (stereo not given)	Bcl-xL primary 43
O=C1C([N+](=O)[O-])=C(O)c2cccc3cccc1c23	MEX-5 binding -40.0 (no result: Keap1-Nrf2 PPI, GLD-1 RNA inh, Bcl-xL primary, LANA DNA inh, E coli Lon inh)
CCCCC1=CC2=C(c3ccco3)C(=O)C(C)(OC(=O)c3ccc(OC)cc3)C(=O)C2=CN1CCN1CCOCC1 (stereo not given)	GLD-1 RNA inh 41, Bcl-xL primary 72, MEX-5 binding -38
Nc1c(/C=C2/C=CC(=O)C(O)=C2)c(=O)nc2sc(CC(=O)N3CCCC3)nn12	LANA DNA inh 109
CCOc1ccc(C2OC34CCCCC3C(C#N)(C#N)C2(C#N)C(=N)O4)cc1OC (stereo not given)	Keap1-Nrf2 PPI 19, GLD-1 RNA inh 130, Bcl-xL primary 143, MEX-5 binding -29, E coli Lon inh 34
Cc1cnc(CNC(=O)CC2C(=O)NCCN2Cc2ccccc2C(F)(F)F)cn1 (stereo not given)	Bcl-xL primary 35
Cc1nn(C)cc1S(=O)(=O)N1CCN(Cc2ccccc2Cl)CC1	none
COCCNC(=O)C1(C)CCCN(Cc2noc(-c3ccccc3OC)n2)C1 (stereo not given)	none (no result: Keap1-Nrf2 PPI, GLD-1 RNA inh, Bcl-xL primary, LANA DNA inh, MEX-5 binding)
O=C(NCc1cc(C(F)(F)F)ccc1Cl)c1cccc2c1C(=O)c1ccc(N3CCC(Cc4ccccc4)CC3)cc1S2(=O)=O	GLD-1 RNA inh 159 (no result: Bcl-xL primary, MEX-5 binding)
CCC(=O)Nc1ccc2ccccc2c1	none
CCOC(=O)C(C#N)=C1CCN(Cc2ccccc2)CC1	Bcl-xL primary 58
CCCCC1=CC2=C(c3ccco3)C(=O)C(C)(OC(=O)c3ccc(OC)cc3)C(=O)C2=CN1Cc1ccc(OC)cc1 (stereo not given)	none (no result: Keap1-Nrf2 PPI, GLD-1 RNA inh, Bcl-xL primary, LANA DNA inh, E coli Lon inh)
O=c1cc(O)c2sc3nc(-c4cccnc4)cc(C(F)(F)F)c3c2[nH]1	Bcl-xL primary 40
COc1ccc(CCNC(=O)C(=O)NCC2OCCN2C(=O)c2ccc(Cl)cc2)cc1OC (stereo not given)	none
